Pf Dd2 inh = qHTS Primary assay for Inhibitors of Plasmodium falciparum Dd2 growth in vitro; actives 4.3% (n = 120,000); P. falciparum Dd2 growth, SYBR Green, 72 h; Potency, µM (top dose mostly 28.9 µM), without a hit: top-dose activity, negative = inhibition, usual class: inhibitors; active = well fitted inhibition curve with a large enough effect;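 also: plate controls were DMSO vehicle for no effect and reference drug for full effect; nearly all actives have a fitted effect of over 65% in size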
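Readout: SYBR Green fluorescence, 485 nm excitation, 535 nm emission, after ~16 h lysis at 37C. Before that, Dd2-infected red cells (2.5% hematocrit) grew 72 h with compound, 29 uM top final concentration.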
* marks the source's active call; other numbers are inactive results; i = inactive; [ ] = another dose, or the depositor's remark. This excerpt belongs to a sample that is enriched for hits. Potency is read from the fitted curve at half-maximal effect.

SMILES | Pf Dd2 inh
Cc1oc2c(c1C(=O)N(C)C)CN(C(=O)CCc1ccccc1)CC2 | 6.31µM*
CC(C)C[C@H](CO)NC(=O)C[C@@H]1c2nc(NC(=O)C(C)(C)C)sc2C[C@@H]2[C@](C)(CO)[C@H](O)CC[C@]21C | 8.91µM*
CN1CC(=O)N(c2ccc(Cl)cc2)Cc2c(NCc3cccs3)ncnc21 | i
CN1CC(c2ccccc2)CC2(CCN(C(=O)CCCn3ccnc3)CC2)C1 (configuration not stated) | 12.6µM*
Cn1c(C(=O)NCc2cccnc2)cc2c1CCN(Cc1ccccc1)C2 | i
CCCn1nccc1C(=O)N1CCCC(c2[nH]ncc2Cc2ccccc2)C1 (configuration not stated) | -9.2%
CC(C)CNC(=O)N1CC(c2noc(C3CCCN3CC3CC3)n2)C1 (configuration not stated) | i
CCOC(=O)c1cnc2ccccc2c1Nc1ccc(N2CCOCC2)cc1 | 27.8%
COC[C@]1(O)CCN(S(=O)(=O)c2cccc(C(=O)O)c2)CC1(C)C | -17.1%
O=C(Nc1ccc(F)cc1)C1CC(=O)N(c2n[nH]c3cc(Br)ccc23)C1 (configuration not stated) | -0.5%
O=C(O)C1CC2(CCN(Cc3cc4ccccc4o3)CC2)CN1C(=O)C1CC1 (configuration not stated) | -9.7%
O=C1N(Cc2ccccc2)CCOC12CCN(Cc1cc(F)ccc1F)CC2 | i
O=C(Cc1ccsc1)N1CCC2(CC1)CC(N(Cc1ccccc1)C1CC1)CCO2 (configuration not stated) | -9.0%
Cc1nc(CN2CC3(CCN(C)C3)c3cc(C(=O)NCc4cccs4)ccc32)cs1 (configuration not stated) | -3.3%[44.1 µM]
COCCNC(=O)c1ccc(Cn2c(SCC(N)=O)nc3ccccc3c2=O)cc1 | -26.8%
CCOC(=O)c1cccc(NC(=O)N2CC[C@@H](CC(=O)N3CCOCC3)[C@@H](CC)C2)c1 | -11.1%[44.1 µM]
CCc1ccccc1NC(=O)C1c2ccccc2C(=O)N(CCOC)C12CCCC2 (configuration not stated) | i
Cc1nc2c(c(-c3ccc(O)cc3)n1)CN(Cc1ccc(C(F)(F)F)cc1)CCC2 | 0.891µM*
O=S(=O)(N[C@@H]1CCOC[C@H]1O)c1cccc(C(F)(F)F)c1 | 1.7%
Cc1cccc(OCCCSc2nc(-c3ccc(C(C)(C)C)cc3)nc3cc(=O)[nH]n23)c1C | 10µM*
CCOCCCNC(=O)N1CCC2(CC1)CC(N(C(=O)c1ccccc1)C1CC1)CCO2 (configuration not stated) | i
O=[S+]1([O-])NCC2(CCN(Cc3ccsc3)CC2)Nc2ccccc21 | -23.0%
CS(=O)(=O)c1oc(-c2ccc(F)cc2)nc1S(=O)(=O)c1ccc(Cl)cc1 | 10.0%
COCCNC(=O)c1ccc(OC2CCN(C(=O)[C@@H](C)N)CC2)c(Cl)c1 | -12.8%
CCCCn1c(NCc2cc(Cl)ccc2O)nc2ccccc21 | 3.16µM*
SMILES | Pf Dd2 inh
CN(C(=O)Cn1c2c(c(=O)n1Cc1ccccc1)CCN(Cc1ccccc1)C2)c1ccccc1 | i
COc1ccc(CNC(=O)Cn2c(=O)oc3cc(S(=O)(=O)N4CCCC4)ccc32)cc1 | -0.5%
N#Cc1cccc(NC(=O)O[C@@H]2CO[C@H]3[C@@H]2OC[C@@H]3Nc2nccc(-c3cccc(C#N)c3)n2)c1 | i
CC1=C[C@@H](CNC(=O)CC(C)(C)CC(=O)O)[C@H](C(C)C)C[C@H]1Cc1nc2ccncc2[nH]1 | 2.0%
CC1=C[C@@H](CNCc2ccccc2)[C@H](C(C)C)C[C@H]1Cc1nc2c(C)cccc2[nH]1 | 3.55µM*
CC(C)C[C@@H]1N[C@H](C(=O)N2CCC(NC(=O)c3ccccc3)CC2)Cc2c[nH]c3cccc1c23 | 10µM*
COCC(=O)NC[C@H]1CCN(Cc2sccc2C)C[C@H]1N(C)C | i
C=CCN1CCN(C(=O)[C@@H]2Cc3c[nH]c4cccc(c34)[C@H](CC(C)C)N2)CC1 | 11.2µM*
COCCN1CCCCC(CC(=O)Nc2ccc(OC)cc2)C1=O (configuration not stated) | 1.0%
O=C(N[C@@H]1CN(CC2CC2)C[C@H]1CO)c1ccccc1 | -25.2%
CN1CC(=O)N(c2ccccc2)Cc2c(NCCc3ccc(Cl)cc3)ncnc21 | i
NCC(=O)N1Cc2ccccc2CC2(CCN(CC3CCOCC3)C2)C1 (configuration not stated) | 8.91µM*
CN1CCN(C(=O)[C@@H]2CCC[C@@H](NC3CCOCC3)CN(C)C(=O)C2)CC1 | 34.6%[44.1 µM]
CC(=O)N1CCC2(CC1)CN(C(=O)C1CCN(C)CC1)Cc1ccccc1O2 | 1.5%
CCCOc1ccc(CNC(=O)c2c(OCC)cc(=O)n3c2CCCC3)cc1 | -10.2%
Cc1ccc(OCCN2CCC3(CC2)C(C(=O)O)CC(=O)N3C)c(C)c1 (configuration not stated) | -14.3%
Cc1ncc(C(=O)N(C)CC2CCCN(CCc3ccc(Cl)cc3)C2)c(=O)[nH]1 (configuration not stated) | -8.5%
OCC1CN(c2ccncn2)CC12CCN(Cc1ccncc1F)CC2 (configuration not stated) | i
COc1ccc(C(=O)N2[C@@H]3CC[C@H]2CC(NC(=O)c2ccncc2)C3)cc1F (some centres not stated) | 4.7%
CCOC(=O)N1CCc2c(sc3c2c(=O)n(-c2ccc(Cl)cc2)c(=O)n3Cc2cccc(OC)c2)C1 | -21.3%
COc1ccc(NC(=O)N(C)CC2CCOCC2)cc1Cl | -16.9%
COC(=O)c1ccc(NC(=O)CSc2cn(CC(=O)N3CCCCC3)c3ccccc23)cc1 | -8.6%
O=C(C[C@H]1NC(=O)c2ccccc2NC1=O)Nc1cccc2ncccc12 | 11.9%
CCN(CC)c1cc2c(cc1F)c(=O)c(S(=O)(=O)c1ccccc1)cn2C | -22.9%
Fc1ccccc1-c1nnc([C@H]2CCN(Cc3cccc(Cl)c3)C2)o1 | -3.8%[44.1 µM]
SMILES | Pf Dd2 inh
O=C(CC1CCCCN(Cc2ccccc2)C1=O)NC1CC1 (configuration not stated) | -12.0%
CN1C[C@@H](NC(=O)c2cccnc2)C[C@H]1c1nc(-c2ccncc2)no1 | -28.2%[44.1 µM]
CNC(=O)C1(N2CCC[C@H]2C(=O)N2CCOCC2)COC1 | 0.9%[44.1 µM]
COc1ccccc1NC(=O)N1C[C@@H](F)C[C@H]1C(=O)N1CCc2ccccc2C1 | 8.91µM*
CCCCN1CCN(C(=O)c2cnc(-c3ccccc3)nc2-c2ccncc2)CC1 | -26.7%
OCCC1CN(CCOc2ccc(F)cc2)CCN1CC1CCCCC1 (configuration not stated) | 8.91µM*
COC(=O)[C@H](NC(=O)[C@@H]1C[C@H](NC(=O)NC(C)C)CN1C(=O)CSC)C(C)C | 5.9%[44.1 µM]
CN(CCNC(=O)c1cn2ccnc(-c3ccccc3)c2n1)C1CCCCC1 | i
Cn1cc(CN2CCN(C(=O)Cc3ccccc3)CC2)ccc1=O | 0.0%
O=C(O)CCC(=O)N1CC[C@H](c2nnc(-c3cccnc3)o2)C1 | 11.5%[44.1 µM]
Cc1cn2nnc(C(=O)NCCc3cccs3)c2c(=O)[nH]1 | -5.7%
Cc1ccc(NC(=O)C2CCCN(c3ncnc4c3nc3n4CCCCC3)C2)cc1F (configuration not stated) | 22.6%
COc1ccc(C(=O)N2CCC(n3cc(-c4nc(C)no4)nn3)CC2)cc1F | i
CC(CNc1nccc(C2(c3ccccc3Cl)CCNCC2)n1)CN(C)C (configuration not stated) | -12.0%
CCCN1C(=O)CC[C@H]2CN(C(=O)c3ccc4sccc4c3)CC[C@H]21 | -11.9%

Source: PubChem
